Inconclusive results are not listed. Where a call stands in place of a potency, no number is given. The source made the active and inactive calls. Unless noted, calls follow the shape of the dose curve; as a rule, active = well fitted curve in the direction sought with a large enough effect; inconclusive = small, poorly fitted or top-dose-only effect, or another doubt; inactive = no such curve, though single readings can be large; an effect the other way counts as inactive or inconclusive.
What was measured:
[1] = biological target: Rap guanine nucleotide exchange factor 4 (Homo sapiens) (UniProt Q8WZA2); assay: Confirmatory qHTS for agonist of cAMP-regulated guanine nucleotide exchange factor 4 (EPAC2) (AID 1645884); conditions: EPAC2 GEF activity, Rap1B-BODIPY-GDP fluorescence, percent relative to cAMP agonist control; series mostly up to 154 µM;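 also: nucleotide exchange releases bodipy-GDP from Rap1 and this lowers its fluorescence; nearly all actives have a fitted effect of over 65% in size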
[2] = biological target: Rap guanine nucleotide exchange factor 4 (Homo sapiens) (UniProt Q8WZA2); assay: Confirmatory qHTS for antagonist of cAMP-regulated guanine nucleotide exchange factor 4 (EPAC2) (AID 1645885); conditions: EPAC2 Rap1B-BODIPY-GDP exchange fluorescence, biochemical; series mostly up to 114 µM; also: nearly all actives have a fitted effect of over 25% in size; also: potency is read from the fitted curve at half-maximal effect
[3] = biological target: Catechol O-methyltransferase (Homo sapiens) (UniProt P21964); assay: Confirmatory Screen for Target Class Profiling of Small Molecule Inhibitors of Methyltransferases (AID 1745852; calls by dose curve; also: potency is read from the fitted curve at half-maximal effect); conditions: MTase-Glo luminescence, SAH detection, recombinant enzyme; measured here: COMT max response; stronger effect = lower value
[4] = biological target: Guanidinoacetate N-methyltransferase (Homo sapiens) (UniProt Q14353); assay: as above; conditions: MTase-Glo luminescence, SAH detection, recombinant enzyme; activity change, negative = inhibition: at 57.3 µM (top of the series)
[5] = biological target: Nicotinamide N-methyltransferase (Homo sapiens) (UniProt P40261); assay: as above; conditions: MTase-Glo luminescence, SAH detection, recombinant enzyme; measured here: NNMT max response; stronger effect = lower value
[6] = biological target: Phenylethanolamine N-methyltransferase (Homo sapiens) (UniProt P11086); assay: as above; conditions: MTase-Glo luminescence, SAH detection, recombinant enzyme; measured here: PNMT max response; stronger effect = lower value
[7] = biological target: Luciferin 4-monooxygenase (Photinus pyralis) (UniProt P08659); assay: Primary firefly luciferase (FLuc) qHTS assay for identification of artifact compounds. (AID 1845220); conditions: purified firefly luciferase, luminescence, 5 min; series mostly up to 54.1 µM; also: nearly all actives have a fitted effect of over 60% in size
In short: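 Reaction readout was CCD-imaged luminescence, taken 5 min after adding 10 nM purified firefly enzyme to compound-treated wells holding 10 uM luciferin and ATP in pH 7.6 buffer.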

[8] = tested on: Nanoluciferase (engineered Oplophorus gracilirostris luciferase); assay: Primary Nanoluciferase (NLuc) qHTS assay for identification of artifact compounds. (AID 1845222); conditions: NLuc-conditioned medium, Nano-Glo luminescence, 5 min; series mostly up to 54.1 µM;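 also: NLuc secreted into diluted conditioned medium of S16 cells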
In short: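 Concentration-response data were obtained by luminescence after 5 min with Nano-Glo substrate at 1:100. The enzyme was diluted S16 NLuc-expressing cell medium, preincubated with compound for 15 min at RT. Curves were fitted with a 4-parameter Hill model.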

[9] = Primary redox qHTS assay for identification of artifact compounds. (AID 1845223); conditions: Amplex Red/HRP redox cycling with DTT, fluorescence; series mostly up to 53.8 µM
In short: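 Amplex Red (25 uM) and HRP (250 mU/mL) in HBSS, with compounds for 15 min, then 250 uM DTT for 30 min, room temperature, dark. Fluorescence 525/598 nm read; normalized to DMSO and 10 uM DA3003; Hill fit.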

[10] = NCATS anti-infectives library activity on HEK293 viability as a counter-qHTS vs the C. elegans viability qHTS (AID 1745854); conditions: HEK293 viability counter-screen; series mostly up to 41.8 µM;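 also: HEK293 cells exposed to compounds for 24 hr before the viability read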
In short: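 HEK293 cells (1,500/well) exposed 24 hr at 37C to 1:5 titrations, up to 41.7 uM final; counter-screen to a C. elegans viability qHTS. Viability by CellTiter-Glo luminescence after 10 min at room temperature; digitonin as control.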

[11] = Viability counterscreen for antagonist of constitutive androstane receptor (CAR) against the NCATS DSHEA and TCM libraries (AID 1794837); conditions: CAR reporter cell line viability counterscreen, qHTS; series mostly up to 40 µM;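 also: compound exposure lasted 24 h before viability reading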
In short: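 Fluorescence from CellTiter-Fluor reports live-cell protease activity in HepG2-CYP2B6-hCAR cells treated for 24 h with substances alongside 48 uM CITCO.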

[12] = Viability counterscreen for agonist of constitutive androstane receptor (CAR) against the NCATS DSHEA and TCM libraries (AID 1794838); conditions: HepG2 cell viability counterscreen, CAR agonist assay; series mostly up to 40 µM;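 also: cells exposed to compound for 24 h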
In short: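 In agonist mode, PK11195 is added at 0.75 uM final to HepG2-CYP2B6-hCAR cells dosed with test substances. Cultures incubate 24 h at 37C before a protease-based fluorogenic viability readout.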

[13] = biological target: Nuclear receptor subfamily 1 group I member 3 (Homo sapiens) (UniProt Q14994); assay: Primary qHTS for agonist of constitutive androstane receptor (CAR) against the NCATS DSHEA and TCM libraries (AID 1794839); conditions: CAR agonist reporter cells, qHTS luminescence; series mostly up to 40 µM;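 also: HepG2 cells expressing human CAR with a CYP2B6 reporter plus PK11195 antagonist; luciferase reporter luminescence read with ONE-Glo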
In short: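 Cells stably carrying hCAR and a CYP2B6 reporter (HepG2 background) are seeded and allowed 5 h to adhere. Substances at multiple concentrations are added alongside 0.75 µM PK11195, and luciferase signal is measured after 24 h.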

[14] = HepG2 viability counterscreen (readout 2: ATP content) against the NCATS DSHEA and TCM libraries (AID 1794840); conditions: ATP content luminescence; series mostly up to 27.3 µM;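 also: HepG2 cells exposed to substances for about 24 h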
In short: (§1)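 Cytotoxicity was assessed in HepG2 cells plated at 1,000 cells/well and exposed for about 24 hours to a concentration series. Protease activity and ATP content were measured sequentially in each well.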

[15] = HepG2 viability counterscreen (readout 1: protease activity) against the NCATS DSHEA and TCM libraries (AID 1794841); conditions: qHTS concentration series; series mostly up to 27.3 µM;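 also: cells exposed to compounds for about 24 h before the protease read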
In short: as §1

[16] = biological target: Glutathione peroxidase 1 (Homo sapiens) (UniProt P07203); assay: Primary qHTS Assay for Inhibitors of Recombinant Selenoprotein Glutathione Peroxidase 1 (GPX1) (AID 1845191); conditions: recombinant GPX1, GR-coupled NADPH fluorescence, 15 min; series mostly up to 48.8 µM; also: nearly all actives have a fitted effect of over 65% in size
In short: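 Recombinant GPX1 (10 nM final) was preincubated with compound for 30 min at room temperature, then reacted with 1 mM GSH, 0.5 mM CHP, 0.5 mM NADPH and 100 nM glutathione reductase; NADPH fluorescence (340/450 nm) was read at 0 and 15 min.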

[17] = biological target: Phospholipid hydroperoxide glutathione peroxidase GPX4 (Homo sapiens) (UniProt P36969); assay: Primary qHTS Assay for Inhibitors of Recombinant Selenoprotein Glutathione Peroxidase 4 (GPX4) (AID 1845192); conditions: recombinant GPX4, GR-coupled NADPH fluorescence, 15 min; series mostly up to 50 µM; also: nearly all actives have a fitted effect of over 65% in size
In short: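 GR-coupled readout: 100 nM GR, 1 mM GSH, 0.5 mM NADPH; NADPH fluorescence (ex 340/em 450 nm) read at t=0 and after 15 min RT. GPX4 200 nM, preincubated 30 min with compound; substrate 0.5 mM CHP.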

Rap guanine nucleotide exchange factor 4 (Homo sapiens), sequence (Q8WZA2 whole entry, looked up): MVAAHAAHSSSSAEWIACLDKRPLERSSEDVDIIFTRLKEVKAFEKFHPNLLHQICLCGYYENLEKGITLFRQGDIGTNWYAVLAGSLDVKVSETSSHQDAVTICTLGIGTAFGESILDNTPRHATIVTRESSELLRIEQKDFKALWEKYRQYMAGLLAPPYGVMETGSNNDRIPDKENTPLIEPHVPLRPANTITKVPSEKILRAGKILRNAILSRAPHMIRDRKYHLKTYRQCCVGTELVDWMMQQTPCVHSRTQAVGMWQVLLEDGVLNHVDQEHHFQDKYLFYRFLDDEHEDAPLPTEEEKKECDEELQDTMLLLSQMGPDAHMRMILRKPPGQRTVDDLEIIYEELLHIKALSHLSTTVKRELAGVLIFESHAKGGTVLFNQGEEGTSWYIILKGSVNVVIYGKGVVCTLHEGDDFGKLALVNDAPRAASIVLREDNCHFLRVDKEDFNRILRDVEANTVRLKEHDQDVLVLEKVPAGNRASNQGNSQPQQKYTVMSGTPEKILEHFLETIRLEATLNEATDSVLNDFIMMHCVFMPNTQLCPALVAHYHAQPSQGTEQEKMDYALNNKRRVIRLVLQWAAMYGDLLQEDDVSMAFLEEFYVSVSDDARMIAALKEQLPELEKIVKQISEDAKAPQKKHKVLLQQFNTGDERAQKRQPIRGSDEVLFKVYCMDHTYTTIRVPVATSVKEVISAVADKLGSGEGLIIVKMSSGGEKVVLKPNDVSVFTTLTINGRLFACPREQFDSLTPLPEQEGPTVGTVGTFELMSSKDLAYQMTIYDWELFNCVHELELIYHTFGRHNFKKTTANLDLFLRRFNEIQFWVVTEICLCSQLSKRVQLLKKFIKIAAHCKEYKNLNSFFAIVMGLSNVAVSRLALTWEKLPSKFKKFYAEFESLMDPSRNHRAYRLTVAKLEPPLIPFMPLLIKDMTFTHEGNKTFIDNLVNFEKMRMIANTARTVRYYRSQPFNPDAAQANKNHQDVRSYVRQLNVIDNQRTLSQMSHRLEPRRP
Phospholipid hydroperoxide glutathione peroxidase GPX4 (Homo sapiens), sequence (P36969 whole entry, looked up): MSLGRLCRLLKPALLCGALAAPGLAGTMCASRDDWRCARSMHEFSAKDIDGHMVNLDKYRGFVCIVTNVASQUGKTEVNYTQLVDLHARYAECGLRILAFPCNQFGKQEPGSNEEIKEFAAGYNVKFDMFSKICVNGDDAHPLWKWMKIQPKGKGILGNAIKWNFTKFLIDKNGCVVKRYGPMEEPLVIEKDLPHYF
Glutathione peroxidase 1 (Homo sapiens), sequence (P07203 whole entry, looked up): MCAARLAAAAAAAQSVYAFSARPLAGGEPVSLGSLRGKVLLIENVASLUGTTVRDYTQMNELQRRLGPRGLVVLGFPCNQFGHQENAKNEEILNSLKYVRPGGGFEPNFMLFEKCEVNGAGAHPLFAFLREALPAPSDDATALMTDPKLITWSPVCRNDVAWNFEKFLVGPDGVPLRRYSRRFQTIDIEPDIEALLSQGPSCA
Phenylethanolamine N-methyltransferase (Homo sapiens), sequence (P11086 whole entry, looked up): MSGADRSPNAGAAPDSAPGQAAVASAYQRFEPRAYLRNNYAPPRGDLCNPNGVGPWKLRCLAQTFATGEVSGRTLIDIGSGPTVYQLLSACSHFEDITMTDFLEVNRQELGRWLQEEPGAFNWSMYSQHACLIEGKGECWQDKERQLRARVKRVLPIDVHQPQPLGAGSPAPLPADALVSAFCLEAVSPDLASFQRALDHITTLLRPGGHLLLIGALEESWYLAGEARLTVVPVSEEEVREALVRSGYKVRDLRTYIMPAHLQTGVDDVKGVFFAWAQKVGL
Catechol O-methyltransferase (Homo sapiens), sequence (P21964 whole entry, looked up): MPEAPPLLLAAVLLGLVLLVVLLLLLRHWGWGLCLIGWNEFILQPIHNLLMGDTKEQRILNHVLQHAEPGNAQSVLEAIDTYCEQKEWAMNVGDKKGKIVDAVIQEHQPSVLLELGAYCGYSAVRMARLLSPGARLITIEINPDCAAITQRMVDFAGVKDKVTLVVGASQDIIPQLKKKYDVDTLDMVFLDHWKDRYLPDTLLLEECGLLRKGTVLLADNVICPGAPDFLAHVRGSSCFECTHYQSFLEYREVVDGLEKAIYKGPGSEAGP
Nicotinamide N-methyltransferase (Homo sapiens), sequence (P40261 whole entry, looked up): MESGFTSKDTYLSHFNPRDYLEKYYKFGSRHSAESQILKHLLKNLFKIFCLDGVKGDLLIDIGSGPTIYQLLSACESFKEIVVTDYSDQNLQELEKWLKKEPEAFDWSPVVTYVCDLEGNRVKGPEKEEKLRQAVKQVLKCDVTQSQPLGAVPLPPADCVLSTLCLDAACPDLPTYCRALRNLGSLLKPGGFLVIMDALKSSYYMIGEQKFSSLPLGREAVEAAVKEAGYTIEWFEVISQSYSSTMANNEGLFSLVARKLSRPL
Nuclear receptor subfamily 1 group I member 3 (Homo sapiens), sequence (Q14994 whole entry, looked up): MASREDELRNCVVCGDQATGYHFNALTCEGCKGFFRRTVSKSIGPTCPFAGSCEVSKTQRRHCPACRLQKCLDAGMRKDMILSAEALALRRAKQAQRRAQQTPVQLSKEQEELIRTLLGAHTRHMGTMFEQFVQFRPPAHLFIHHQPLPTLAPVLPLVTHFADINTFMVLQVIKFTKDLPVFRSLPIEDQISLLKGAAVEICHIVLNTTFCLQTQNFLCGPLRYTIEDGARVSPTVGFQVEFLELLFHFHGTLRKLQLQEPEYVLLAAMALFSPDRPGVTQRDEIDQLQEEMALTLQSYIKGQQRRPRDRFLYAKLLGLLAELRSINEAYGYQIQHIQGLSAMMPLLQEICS

In the case of Clc1ccc(CO/N=C(\Cn2ccnc2)c2ccc(Cl)cc2Cl)c(Cl)c1, the outcome [1] is reported as “inactive”.

In the case of Clc1ccc(CSC(Cn2ccnc2)c2ccc(Cl)cc2Cl)cc1 (configuration not stated), the outcome [1] is reported as “inactive” and the Potency [2] is reported as 22.1 µM (active).

In the case of C[C@H](N)[C@H](O)c1ccc(O)c(O)c1, the Potency [2] is reported as “inactive”.

With Cc1nnc2n1-c1sc(CCc3ccc(CC(C)C)cc3)cc1C(c1ccccc1Cl)=NC2C (configuration not stated) the activity [3] was -12.7%, the Potency [4] was 48.2 µM (active) and the activity [5] was -36.8%. The activity [6] was -8.97%, the outcome [7] was “inactive” and the outcome [8] was “inactive”. For the same compound, the outcome [9] was “inactive”.

In the case of C=CCN1CC[C@]23CCCC[C@H]2[C@H]1Cc1ccc(O)cc13, the activity [3] is reported as 0.434%, the activity change, negative = inhibition [4] is reported as 3.29% and the activity [5] is reported as -15.3%. For the same compound, the activity [6] was 2.6%.

For C[C@@H]1CC[C@H]2[C@@H](C)C(=O)O[C@@H]3O[C@@]4(C)CC[C@@H]1[C@]32OO4, the outcome [10] was “inactive”.

With C[C@]12CC[C@H](O)CC1=CC[C@@H]1[C@@H]2CC[C@]2(C)C(=O)CC[C@@H]12 the outcome [11] was “inactive”, the outcome [12] was “inactive” and the outcome [13] was “inactive”. The outcome [14] was “inactive”, the outcome [15] was “inactive” and the outcome [7] was “inactive”. The outcome [8] was “inactive” and the outcome [9] was “inactive”.

In the case of Cc1ccc(N=CN(C)C=Nc2ccc(C)cc2C)c(C)c1, the outcome [16] is reported as “inactive” and the Potency [17] is reported as “inactive”.

In the case of C[N+]1(C)[C@@H]2CC[C@H]1CC(OC(=O)C(CO)c1ccccc1)C2 (some centres not stated), the outcome [16] is reported as “inactive” and the Potency [17] is reported as “inactive”.

In the case of CC(C)(O)C(Cl)(Cl)Cl, the outcome [16] is reported as “inactive”.

With CCCCC1C(=O)NC(=O)N(C2CCCCC2)C1=O (configuration not stated) the outcome [16] was “inactive”, the outcome [7] was “inactive” and the outcome [8] was “inactive”. The outcome [9] was “inactive”.

With CN(C)C(=O)Oc1cc(OC(=O)N(C)C)cc(C(O)CNC(C)(C)C)c1 (configuration not stated) the outcome [16] was “inactive”.

With Clc1ccc(C(OCCN2CCCCC2)c2ccccc2)cc1 (configuration not stated) the outcome [16] was “inactive”.

In the case of O=C(CCCN1CCC(n2c(=O)[nH]c3ccccc32)CC1)c1ccc(F)cc1, the outcome [16] is reported as “inactive” and the Potency [17] is reported as “inactive”.

— PubChem BioAssay (NCATS)
